Results filed as inconclusive are left out. Entries that show only a call come without a potency. Unmarked numbers belong to inactive results. Activity calls are given as the source filed them. The call rests on the fitted dose curve; in most records, active means well fitted cell-killing curve with a large enough effect in the repeat runs; inconclusive means weak or mixed curves; inactive means flat fitted curve, though single readings scatter.
Assay: qHTS RealTime-Glo MT Cell Viability Assay in HepG2 cells - 24 hour (AID 1224867); further: nearly all actives have a fitted effect of over 50% in size
Settings: RealTime-Glo luminescence; series mostly up to 76.8 µM
Excerpt: U.S. Tox21 Program National Center for Advancing Translational Sciences [NCATS] NIH Chemical Genomics Center [NCGC] U.S. Environmental Protection Agency [EPA] National Institutes of Environmental Health Sciences [NIEHS] National Toxicology Program [NTP] U.S. Food and Drug Administration [FDA] Tox21 Assay Overview: Measure of cell viability is critical in the cell-base assay. Analysis of cell viability is necessary for the characterization of cell responses to cytotoxic drugs and environmental stress. A RealTime-Glo MT Cell Viability Assay to monitor cell viability in real time of continues cell culture during 40 hours of compound treatment was used to screen Tox21 10K library compounds in HepG2 cells. The RealTime-Glo MT Cell Viability Assay is a nonlytic, homogeneous, bioluminescent method to measure cell viability in real time using a simple, plate-based method. The assay involves adding NanoLuc luciferase and a cell-permeant prosubstrate to cells in culture. Viable cells reduce the proprietary prosubstrate to generate a substrate for NanoLuc luciferase. This substrate diffuses from cells into the surrounding culture medium, where it is rapidly used by the NanoLuc Enzyme to produce a luminescent signal. The signal correlates with the number of viable cells, making the assay well suited for cytotoxicity studies.
Tox21 Assay Protocol Summary: The mixture of HepG2 cell suspension and reagents were dispensed at 600cells/6 ul/well in 1536-well tissue culture treated black solid bottom plates using a Multidrop dispenser. After the assay plates were incubated at a 37 C/5% CO2 incubator for 5 hours, 23 nL of compounds dissolved in DMSO, positive and negative controls was transferred to the assay plate by a pintool work station. The plates were incubated at 37 C for 40 hours. The luminescence intensity were measured at 0h, 8h, 16h, 24h, 32h and 40h time points using ViewLux plate reader during compound treatment.

SMILES | activity change, negative = cytotoxicity | Potency
C[C@@H]1CN(c2c(F)c(F)c3c(=O)c(C(=O)O)cn(C4CC4)c3c2F)C[C@H](C)N1 | 0.621% [at 15.8 µM] | –
C=CCc1cc(OC)c(O)c(C(=O)NCCO)c1 | – | inactive
O=C(O)[C@@H](O)[C@H](O)[C@H](O)[C@@H](O)C(=O)O | – | inactive
CCC(=O)c1ccc2c(c1)N(CCCN(C)C)c1ccccc1S2 | – | inactive
CCOc1ccc(NS(=O)(=O)c2ccc(N)cc2)nn1 | – | inactive
CCCCCCOc1ccc(N)cc1 | – | inactive
CCOC(=O)NCCC[Si](OCC)(OCC)OCC | – | inactive
CC1(O)CSC(C)(O)CS1 (stereo not given) | – | inactive
Cc1ccc([N+](=O)[O-])c(N)c1 | – | inactive
CCCNC(C)(C)COC(=O)c1ccccc1 | – | inactive
CCCC1CCC(=O)O1 (stereo not given) | – | inactive
CCCCN1C[C@H](O)[C@@H](O)[C@H](O)[C@H]1CO | – | inactive
CS(=O)(=O)c1ccc([C@@H](O)[C@@H](CF)NC(=O)C(Cl)Cl)cc1 | – | inactive
CCOC(=O)c1cc(=O)c2c(OCC(COc3cccc4oc(C(=O)OCC)cc(=O)c34)OC(=O)[C@@H](N)CCCCN)cccc2o1 | – | inactive
Nc1cccc(S(=O)(=O)O)c1 | – | inactive
COC(=O)c1ccc2cc(C(=O)OC)ccc2c1 | 2.88% [at 15.8 µM] | –
CCCCOc1cc(C(=O)NCCN(CC)CC)c2ccccc2n1 | – | inactive
COc1nc(C)nc(NC(=O)NS(=O)(=O)c2ccccc2OCCCl)n1 | – | inactive
NC/C=C/C(=O)O | – | inactive
COC(C)CCO (stereo not given) | – | inactive

SMILES | activity change, negative = cytotoxicity | Potency
CC1=C2[C@H](/C=C(\C)C(=O)O)CC[C@@H](C)[C@H]2CC1 | – | inactive
Cc1c(C(=O)NCCO)[n+](=O)c2ccccc2n1[O-] | – | inactive
CCN(CCCc1ccccc1)CCCc1ccccc1 | – | inactive
O=C1Nc2ccc([N+](=O)[O-])cc2C1=O | – | inactive
COC(=O)N[C@H](C(=O)N[C@@H](Cc1ccccc1)[C@@H](O)CN(Cc1ccc(-c2ccccn2)cc1)NC(=O)[C@@H](NC(=O)OC)C(C)(C)C)C(C)(C)C | – | inactive
CCCCNc1cc(C(=O)O)cc(S(N)(=O)=O)c1Oc1ccccc1 | – | inactive
CN1CCN(N)CC1 | – | inactive
CC(=O)OC1C2(C)CCC(C2)C1(C)C (stereo not given) | – | inactive
CCCCCOc1ccc(C2SC(=O)NC2=O)cc1OCC (stereo not given) | – | inactive
C=CC1CO1 (stereo not given) | – | inactive
NC(=O)Cc1cccc(C(=O)c2ccccc2)c1N | – | inactive
C=C(C)C(=O)OCCOP(=O)(O)O | – | inactive
Cc1onc(-c2ccccc2)c1C(=O)Cl | – | inactive
O=c1oc2c(O)c(O)cc3c(=O)oc4c(O)c(O)cc1c4c23 | -9.61% [at 15.8 µM] | –
CC(=O)Oc1cc(C(C)C)c(OCCN(C)C)cc1C | – | inactive
C=Cc1ccccc1 | – | inactive
OCCN1CCN(CCO)CC1 | – | inactive
Cc1ccsc1C(=CCCN1CCC[C@@H](C(=O)O)C1)c1sccc1C | – | inactive
NCCC(O)(P(=O)(O)O)P(=O)(O)O | – | inactive
O=C(O)c1ccccc1Nc1cc(Cl)ccc1C(=O)O | -0.715% [at 15.8 µM] | –
